From PubChem
The list is not random: actives were taken first. Their share in the collection is about 4.6%.
tim10-1 inh: growth inhibitors of tim10-1 mutant yeast; S. cerevisiae tim10-1 ts strain growth, BacTiter-Glo, 24 h; 330,000 tested, 2.2% active; inhibition, % at 20 µM;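 active means inhibition of at least 40%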;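 further: mutant grown at 25 °C; 0% = DMSO wells with yeast and 100% = wells holding no yeast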
tim23-1 inh: tim23-1 yeast growth inhibition | S. cerevisiae tim23-1 growth, BacTiter-Glo luminescence, 24 h | inhibition, % at 20 µM | 330,000 tested, 1.3% active;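 active means growth inhibition of the mutant yeast at or above 50%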;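 further: temperature-sensitive mutant grown at 25 °C; plate controls were DMSO-treated mutant yeast for no effect and medium wells lacking yeast for full effect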
SKKanGAS inh: SKKanGAS growth inhibition. S. pyogenes SKKanGAS, kanamycin growth, BacTiter-Glo, 6 h. inhibition, % at 7.5 µM. 300,000 tested, 1.3% active. AID 1662;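 active means mean replicate score, as percent of positive control median, at least 50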;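 further: strain carries kanamycin resistance gene driven by streptokinase promoter and grows in 40 µg/ml kanamycin; loss of luminescence reflects streptokinase promoter inhibition or plain growth inhibition; 0% = median of DMSO wells and 100% = positive control at its reference dose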
PfHsp90 yeast 2: growth inhibition of yeast expressing Plasmodium Hsp90 | inhibition, % at 9.4 µM | 310,000 tested, 0.32% active | S. cerevisiae expressing PfHsp90, BacTiter-Glo ATP, 48 h; yeast lacking PDR1 and PDR3 efflux regulators;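 active means every replicate shows inhibition above about 80%, whatever the replicate mean, limit read from the data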;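 further: 0% = DMSO neutral controls and 100% = 20 µM radicicol positive controls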
NLRP3 yeast inh: blocks the NALP3 inflammasome reconstituted in yeast; inhibition, % at 10 µM; AID 2825; Yeast reconstituted NLRP3/ASC/caspase-1, beta-gal luminescence, 24 h; 330,000 tested, 0.39% active;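 active means inhibition of 50% or more; inactive means inhibition below 50%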;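 further: plate controls were induced DMSO wells for no effect and uninduced yeast grown without galactose for full effect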
TIM10 inh: growth inhibitors of TIM10 yeast strain | S. cerevisiae TIM10 strain growth, BacTiter-Glo luminescence, 24 h | inhibition, % at 10 µM | 330,000 tested, 1.4% active;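 active means inhibition of 40% or more at the single tested concentration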;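 further: wild-type TIM10 isogenic control strain grown at permissive 25 °C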
* hit, by the source's call; · = not tested or not shown.

SMILES	tim10-1 inh	tim23-1 inh	SKKanGAS inh	PfHsp90 yeast 2	NLRP3 yeast inh	TIM10 inh
Cc1cc(C(=O)N2CCN(S(=O)(=O)c3ccc(C)c(C)c3)CC2)no1	7	16	·	-10	15	-2
CC(C)(C)c1ccc(OCC(=O)NNC(=S)NC(=O)c2ccco2)c(Br)c1	22	27	119*	-58	43	32
O=S(=O)(Nc1ccc(Cl)cn1)c1ccc(F)cc1	16	32	-4	-1	20	8
CSC(=S)NN=C(C)c1cccc(C)n1	·	·	·	105*	·	·
CC1CCCC(NC(=O)COC(=O)c2ccccc2[N+](=O)[O-])C1C (configuration not stated)	13	-6	2	-25	16	-4
COc1ccc2nc(N3C(=O)/C(=C/c4ccccc4)NC3=S)sc2c1	5	1	92*	-33	4	8
Cc1ccc(C(=O)NC(=S)NNC(=O)c2ccccc2)cc1	-16	9	77*	1	25	17
Cc1cccc(NS(=O)(=O)c2cc(C(=O)N3CCCCCC3)ccc2C)c1	17	11	37	-3	8	1
CNC(CC(C)C)C(=O)NC1C(=O)NC(CC(N)=O)C(=O)NC2C(=O)NC3C(=O)NC(C(=O)NC(C(=O)O)c4cc(O)cc(O)c4-c4cc3ccc4O)C(O)c3ccc(c(Cl)c3)Oc3cc2cc(c3OC2OC(CO)C(O)C(O)C2OC2CC(C)(N)C(O)C(C)O2)Oc2ccc(cc2Cl)C1O (configuration not stated)	·	·	102*	-8	·	·
C=CCn1c(O)c(N=NC(=S)Nc2cccc(OC)c2)c2ccccc21	32	34	87*	-64	18	32
O=C(Oc1oc(-c2ccco2)nc1C=Nc1ccccc1)c1ccoc1	18	10	4	6	-2	-2
Cc1ccc(NCc2ccc(O)c3ncccc23)cc1	3	-4	12	-3	-52	17
CC(C)(C)c1ccc(OCc2ccc(C(=O)N/N=C/c3ccc(O)c(O)c3)cc2)cc1	11	9	62*	·	27	-3
CN(C)c1ccc(C=c2c3ccccc3n3c2cc(-c2ccccc2)[n+]3C)cc1	·	·	·	105*	·	·
Cc1nnc(NC(=O)CSc2ccc3nnc(-c4cccnc4)n3n2)s1	1	17	-16	·	11	-3
CCN(C(=O)COc1cccc2cccnc12)C1CCS(=O)(=O)C1 (configuration not stated)	-1	-15	-1	-1	20	-11
COC(=O)CNc1nc(-c2ccccc2F)nc2ccccc12	23	16	-5	12	30	16
Cc1cc(C)nc(NC(=S)NC(=O)c2ccccc2)n1	-10	8	3	6	22	-10
COCCCN(C(=O)c1cc(-c2ccco2)nc2ccccc12)c1c(N)n(Cc2ccccc2)c(=O)[nH]c1=O	-10	-5	7	·	17	4
CC[C@H](C)/C=C/C1=CC2=C(Cl)C(=O)[C@@]3(C)OC(=O)C(C(=O)[C@H](C)[C@@H](C)O)=C3C2=CO1	21	23	4	104*	-3	15
Cc1ccc(-c2cnn(-c3ccccc3)c2N)cc1	24	18	10	23	14	-2
O=C(O)c1ccc(CSc2nnc(-c3cccnc3)n2-c2ccc(Br)cc2)cc1	7	16	-24	5	29	-2
O=C(Nc1nnc(-c2ccc(F)cc2)o1)c1cc(Cl)sc1Cl	-31	10	105*	80*	-12	10
CC(C)Cn1c(-c2ccccc2F)n[nH]c1=S	17	12	-5	·	3	2
Cc1cc(C)c2c(=O)n(CC(=O)Nc3cccc(F)c3)sc2n1	5	15	0	8	10	4
SMILES	tim10-1 inh	tim23-1 inh	SKKanGAS inh	PfHsp90 yeast 2	NLRP3 yeast inh	TIM10 inh
O=C(CCC1CCCC1)c1c(O)c2ccccc2oc1=O	-13	1	54*	8	35	-26
O=C(c1cn(-c2ccccc2)nc1-c1ccc(Cl)cc1)N1CCOCC1	35	46	11	-32	10	31
CCOc1cc(S(=O)(=O)NC2CCCCCC2)ccc1F	18	39	5	108*	43	-65
COc1ccccc1C(=O)Nc1ccc(S(=O)(=O)N2CCCC2)cc1	27	22	-13	6	28	37
O=C(Nc1nc2ccccc2n1CCN1CCOCC1)c1ccc(COc2ccccc2Br)o1	37	39	50*	12	10	25
COc1ccc(OCCCC(=O)Nc2nc(-c3ccccn3)cs2)cc1	-11	18	73*	0	27	15
CSc1nnc(SCC2=NNC(=O)SC2)s1	-7	14	-2	1	23	-34
CC(C)(C)c1nc(SCC(=O)c2ccccc2)c2ccccc2n1	16	21	62*	-19	1	10
CCCCOc1ccccc1C(=O)NNC(=S)NC(=O)c1ccccc1[N+](=O)[O-]	19	1	77*	1	26	17
CCOc1cccc2sc(Nc3nc4ccc(NC(C)=O)cc4s3)nc12	21	20	71*	4	-10	22
NC(=O)c1c(NC(=O)CSc2nc3c(c(C(F)(F)F)n2)CCc2ccccc2-3)sc2c1CCCC2	-1	21	3	-8	-9	-1
O=C(c1ccc(-c2ccccc2)cc1)N1CCN(C(=O)c2ccco2)CC1	11	9	-1	21	12	3
Cc1cc(C(C)(C)C)cc(C)c1COC(=O)c1cccnc1	13	14	64*	-5	11	13
O=C(Nc1nc(-c2ccccn2)cs1)c1cccc(-n2cnnn2)c1	17	-4	53*	-10	-10	13
Cc1cccc(NC(=O)CN(CC2CCCO2)C(=O)c2cc(S(=O)(=O)N(C)C)ccc2F)c1C (configuration not stated)	-2	-6	·	-8	3	11
O=C1CSc2ccc(C(=O)Nc3cccc(S(=O)(=O)Nc4ccc(Br)cc4)c3)cc2N1	-9	-2	73*	·	6	4
O=C(NCc1ccccn1)c1ccc(OC2CCN(Cc3ccc(Cl)s3)CC2)cc1	8	5	-2	-17	25	3
Cc1ccc2nc(Nc3nc(-c4ccccc4)cc(=O)[nH]3)nc(C)c2c1	-18	-18	95*	13	16	-6
C=CCOC(=O)C1=C(C)NC(SCC)=C(C#N)C1c1ccc(Cl)cc1 (configuration not stated)	38	8	76*	-23	15	17
O=C(Nc1ccc2c(c1)OCCO2)c1cnc2ccccn2c1=O	14	8	14	21	25	17
Cc1c(F)cccc1NS(=O)(=O)c1ccc2c(c1)NC(=O)CO2	4	0	-17	-9	14	11
